# High-throughput results: PubChem, The Scripps Research Institute Molecular Screening Center
# GPR151 ag = activators of human GPR151, primary screen, cell-based, PathHunter beta-arrestin, luminescence | activation, % at 11.2 µM | actives 1% (n = 650,000) | PathHunter beta-arrestin GPR151 cells; in the data active = activation above about 4.9%;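 also: 0% = median of compound wells and 100% = cells with positive control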
# MITF inh = MITF inhibitors, primary screen, biochemical, AlphaScreen, human | Microphthalmia-associated transcription factor (Homo sapiens), O75030 | AlphaScreen MITF homodimerization, bead proximity signal | inhibition, % at 2.6 µM | actives 0.91% (n = 650,000) | AID 1259374, 2018; in the data active = inhibition above about 50%;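 also: 0% = vehicle wells with protein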
# Target sequence (O75030 whole entry, looked up): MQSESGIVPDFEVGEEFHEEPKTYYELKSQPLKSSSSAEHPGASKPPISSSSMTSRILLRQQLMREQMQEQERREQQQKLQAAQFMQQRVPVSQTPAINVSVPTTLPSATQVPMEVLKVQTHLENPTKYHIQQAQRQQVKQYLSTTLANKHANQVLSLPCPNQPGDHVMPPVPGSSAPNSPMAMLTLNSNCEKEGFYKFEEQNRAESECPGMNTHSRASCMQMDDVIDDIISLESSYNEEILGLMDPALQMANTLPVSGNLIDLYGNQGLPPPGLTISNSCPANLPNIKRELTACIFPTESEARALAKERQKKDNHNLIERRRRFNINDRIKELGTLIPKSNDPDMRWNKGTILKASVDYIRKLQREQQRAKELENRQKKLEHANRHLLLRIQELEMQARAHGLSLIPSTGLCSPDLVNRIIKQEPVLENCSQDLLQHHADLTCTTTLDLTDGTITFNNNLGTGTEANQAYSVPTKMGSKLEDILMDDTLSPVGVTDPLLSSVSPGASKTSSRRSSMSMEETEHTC
# FBW7 activator = FBW7 E3 ligase activators, primary screen, biochemical, AlphaScreen, human. F-box/WD repeat-containing protein 7 (Homo sapiens), Q969H0. AlphaScreen FBW7–phospho-cyclin E peptide binding, activator screen. normalized activity (activation), % at 26.1 µM. actives 0.13% (n = 650,000). AID 1259310, 2017; in the data active = normalized activity above about 1.9%;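 also: purified mutant Fbw7 with reduced substrate affinity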
# TEAD-YAP block = TEAD-YAP interaction inhibition, primary screen, TEAD-YAP interaction inhibitor project, luminescence, HEK-TIYL cells | TEAD-Gal4/YAP UAS-luciferase luminescence | inhibition, % at 9.12 µM | actives 1.4% (n = 640,000) | AID 1259422, 2018; in the data active = inhibition above about 32%;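 also: 0% = median of test compound wells and 100% = reference inhibitor wells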
# An asterisk follows results filed as active; . = no result shown; ! = a repeat was not active. Hits are enriched below; roughly 3.5% of the tested compounds scored in any of these assays.
SMILES,GPR151 ag,MITF inh,FBW7 activator,TEAD-YAP block
COc1ccc(-c2coc3cc(O)cc(O)c3c2=O)cc1,0,-5,0,37*!
Cc1ccc(OCCOc2cccc(-c3nc4sc5c(c4c(=O)[nH]3)CCCC5)c2)cc1C,1,9,0,-12
CC1CCCC(NC(=O)C2N(Cc3cccnc3)C(=O)C3C(C(=O)Nc4ccc(F)c(Cl)c4)C4C=CC32O4)C1C (stereo not drawn),-1,-7,0,-1
CCOC(=O)c1ccc(Nc2cc(OC)c([N+](=O)[O-])nc2[N+](=O)[O-])cc1,-1,25,1,67*
CC(C)c1ccc(NC(=O)C2C3C=CC4(O3)C2C(=O)N(CCCN2CCN(C)CC2)C4C(=O)NC2CCCCC2)cc1 (stereo not drawn),0,-13,0,-14
N#Cc1c(N)nc(-c2ccccc2)nc1C(F)(F)F,0,-2,0,11
COCCNc1ccc2ncc(-c3ccc(F)cc3)n2n1,0,-9,0,14
Cc1ccccc1NC(=O)COc1ccc(Br)cc1C=O,0,10,0,45*
CCCCC(=O)NC(c1ccco1)c1cc([N+](=O)[O-])c2cccnc2c1O (stereo not drawn),-1,10,0,3
CCOC(=O)N1CCN(C(=O)c2ccc(COc3cccc4c3OC(C)(C)C4)cc2)CC1,-1,8,0,18
CCn1cc(C(=O)OCc2ccc(C)cc2C)c(=O)c2ccc(C)nc21,0,-9,0,17
CC(=O)NS(=O)(=O)c1ccc(NC(=O)/C=C/c2ccc3c(c2)OCO3)cc1,1,-10,0,-2
CCN(CC)c1ccc(Nc2nc(-c3c(C)nc4ccccn34)cs2)cc1,3,22,-1,12
CC(=O)C(C)Oc1cc(O)c2c(=O)cc(-c3ccccc3)oc2c1 (stereo not drawn),0,0,0,-22
CCOC(=O)c1[nH]c(C)c(CNc2cc(OC)ccc2OC)c1C,0,12,0,50*
CCOC(=O)/C(C(C)=O)=C(\C=C\N(C)C)N(C)C,1,1,0,14
O=C(Nc1nc(-c2cccs2)cs1)c1ccncc1,-1,12,0,35*
O=C(Nc1noc2ccccc12)c1ccc(F)cc1,-12,-7,0,44*
CC(C)(C(=O)Nc1ccc(F)cc1)n1cc(-c2ccccc2F)cn1,1,.,.,.
COc1ccc(N2CCN(c3ncnc4c3cnn4CCNC(=O)c3cccs3)CC2)cc1,1,-7,0,37*
CCS(=O)(=O)c1ncc(Cl)c(C(=O)Nc2ccc(C)c(C)c2)n1,-2,-5,0,35*
COc1ccc(-c2nc(NCCCN3CCCC3=O)c3ncn(-c4ccccc4)c3n2)cn1,3,-1,0,55*
OC1CCN(c2ccc(Nc3nccc(-c4cncc(N5CCOCC5)c4)n3)cc2)CC1,0,11,0,62*
CCN(CC)c1ccc2nc3c4ccccc4c(=O)cc-3oc2c1,2,8,0,34*
COc1ccc2c(-c3ccccc3)cc(NCCCN(C)C)nc2c1,-1,68*,0,-13
SMILES,GPR151 ag,MITF inh,FBW7 activator,TEAD-YAP block
COc1cc(Nc2ccn3ncc(-c4ccccc4Cl)c3n2)cc(OC)c1OC,0,9,2,36*
Cc1cncc2cccc(NC3CCCN(C(=O)C(O)c4ccc(F)cc4)C3)c12 (stereo not drawn),0,13,0,45*
Cn1cccc1/C=C1\CCc2ccccc2C1=O,-8,7,0,64*
CNC(=O)c1ccccc1Nc1cc(Nc2ccc(C(=O)NC[C@H](O)C(=O)N(C)C)cc2OC)ncc1C(F)(F)F,-1,29,0,17
CC1CCc2cc(F)cc3c(O)c(C(=O)Nc4ccccn4)c(=O)n1c23 (stereo not drawn),0,8,2.0*,10
CC(=O)Nc1cccc(NC(=O)c2cc([N+](=O)[O-])ccc2Cl)c1,0,14,1,18
CC1=C(C(=O)OCc2ccc3c(c2)OCO3)C(c2ccc(F)cc2)NC(=O)N1 (stereo not drawn),1,12,0,61*
Cc1ccc(C(C)(C)C)c(OCCn2ccnc2)c1,-2,28,0,-13
Cc1ccc(-c2nc(N)sc2-c2ccc([N+](=O)[O-])cc2)cc1,1,11,0,37*
COc1cc(C(=O)Oc2ccccc2N)cc(OC)c1OC,4,5,0,3
CCc1cc2c(=O)c(-c3ccc4c(c3)OCCCO4)coc2cc1OC(C)C(=O)OC (stereo not drawn),4,4,0,23
CC(CNC(=O)c1ccc2c(c1)CC(c1nc3ccc(-c4ccnc(N)n4)cc3[nH]1)CO2)c1ccccc1 (stereo not drawn),0,-2,1.9*,41*
CC1CCCCN1C(=O)CSc1nnc2n(CC(=O)N3CCCC3)c3ccccc3n12 (stereo not drawn),0,4,0,5
CC1=CC(C)(C)N(S(=O)(=O)c2ccc(C)cc2)c2c(C)cc(C)cc21,0,-9,0,36*
CC(=O)c1cccc(NC(=O)CCn2nc(C)cc2C)c1,1,6,0,4
Cc1nnc(-c2ccc(N3CCc4ccccc4C3)c([N+](=O)[O-])c2)o1,1,22,0,45*
Cc1cnc(CNC(=O)CC2C(=O)NCCN2Cc2c(F)cccc2Cl)cn1 (stereo not drawn),-1,10,0,2
CN(C)CCNC(=O)CCSCc1ccccc1Cl,1,30,0,-1
OCc1cccc(-c2cnc3ccc(NCc4cccs4)nn23)c1,-1,12,0,-1
CC(C)n1cnc2c(NCc3cccnc3)nc(NC3CCN(Cc4ccccc4)CC3)nc21,1,8,0,-2
COc1ccc2nc3oc(C(=O)Nc4cccc([N+](=O)[O-])c4C)cc3cc2c1,0,-7,0,-10
Cc1cc(=O)oc2cc(NC(=O)c3cccc(Cl)c3)ccc12,0,-17,0,-14
CCN(CC)/C(=N\OCc1ccc(Cl)cc1Cl)c1nonc1N,1,0,0,-1
Cc1cc(C)cc(NC(=O)c2cnn3ccccc23)c1,0,14,0,-42
CC(C)CN1C(=O)C(=O)/C(=C(\O)c2ccc(Cl)cc2)C1c1ccc(C(C)C)cc1 (stereo not drawn),0,-13,0,-11
COc1ccc(-c2cc3nc(C)c(CCC(=O)N4CCCC4)c(C)n3n2)c(OC)c1,1,-4,0,6
Oc1c(C(c2cccs2)N2CCOCC2)cc(Cl)c2cccnc12 (stereo not drawn),0,7,0,57*
